Assay [1] deals with Zika virus NS2B-NS3 protease (unlinked complex). As to the kind of experiment: Primary screen GU Rhodamine qHTS for Zika virus inhibitors: Unlinked NS2B-NS3 protease assay (AID 1347159). Note: nearly all actives have a fitted effect of over 60% in size. The method, boiled down:
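Compounds, tested up to 114 microM, were incubated for 15 minutes with 25 nM unlinked NS2B-NS3 protease at pH 8.0. Cleavage of 1.5 microM Rhodamine110 substrate was then followed by fluorescence for 15 minutes.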
For orientation: In qHTS, concentration-response curves come from the screen itself.

Assay [2] relates to Zika virus NS2B-NS3 protease (linked construct). As to the kind of experiment: Primary screen NINDS Rhodamine qHTS for Zika virus inhibitors (AID 1347160). Note: nearly all actives have a fitted effect of over 55% in size. In outline: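 Percent inhibition, normalized to uninhibited and enzyme-free controls, is fitted to a 4-parameter Hill equation. Fluorescence change comes from a 15-min cleavage of 1.5 microM bis-peptide Rhodamine110 substrate by 25 nM linked NS2B-NS3 at room temperature.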

Structures are written as SMILES. Inconclusive results are not listed. A call without a number means that no potency is given here. Activity calls are given as the source filed them. Calls come from the whole dose curve; as a rule, active = well fitted inhibition curve with a large enough effect; inconclusive = small, poorly fitted or top-dose-only effect; inactive = no such curve, though single readings can be large or run the other way.

Take `COc1ccc(CCc2nc3cc(-c4c(C)noc4C)ccc3n2CC(C)N2CCOCC2)cc1Cl` (stereo not given): the Potency result in assay [1] and in assay [2] was “inactive” each time.
With `CC(=O)OC1C(O)CC2(C)C(CCC3(C)C2CC=C2C4C5(CCC(CO[C@@H]6O[C@H](CO)[C@@H](O)[C@H](O)[C@H]6O)(OC5=O)C4(C)O)C(O)CC23C)C1(C)C` (stereo not given in full), the Potency result in assay [1] and in assay [2] was “inactive” throughout.
For the compound `COc1ccc(Oc2c(Cl)cnn(-c3cc(C)cc(C)c3)c2=O)cc1`, the Potency result in assay [1] and in assay [2] was “inactive” throughout.
As to `COc1ccc(NC(=O)c2ccc(-c3ccc(C(=N)N)cc3C)cc2)cc1N1CCN(C)CC1`, the Potency entry in assay [1] and in assay [2] was “inactive” each time.
For `CCCC(CCC)C(=O)NCc1ccc2c(cnn2-c2ccccc2OC)c1`, the Potency entry in assay [1] and in assay [2] was “inactive” throughout.
Consider `C=C1C(=O)O[C@@H]2C(OC(=O)/C(C)=C\C)/C(C)=C\C(=O)/C=C(\C)C[C@H](O)[C@@H]12` (stereo not given in full), for which the Potency result in assay [1] and in assay [2] was “inactive” in each case.
Consider `CCCc1ccc(OCC(=O)N(Cc2nc(-c3cccnc3)no2)C(C)C)cc1`, for which the Potency entry in assay [1] and in assay [2] was “inactive” throughout.
For the compound `Fc1ccc(-c2cncc(CN3CCN(c4cccc5c4OCCO5)CC3)c2)cc1`, the Potency result in assay [1] and in assay [2] was “inactive” throughout.
As for `CN1CCC(NC(=O)c2cc(-c3c(O)cc(O)cc3Oc3ccc([N+](=O)[O-])cc3)on2)CC1`, the Potency entry in assay [1] and in assay [2] was “inactive” each time.
For the compound `C=C1C(=O)O[C@@H]2/C=C(\CO)CC/C=C(/C=O)C[C@@H](O)[C@@H]12`, the Potency entry in assay [1] and in assay [2] was “inactive” in each case.
Consider `CNS(=O)(=O)c1ccccc1Nc1nc(Nc2ccc(N3CCN(C)CC3)cc2OC)ncc1Br`, for which the Potency result in assay [1] and in assay [2] was “inactive” each time.
Regarding `Cc1ccc(CNc2ncnc3ccc(-c4ccc(CO)o4)cc23)o1`, the Potency result in assay [1] and in assay [2] was “inactive” in each case.
As for `CC(C)OC(=O)N1CCC(Oc2ncnc3c2cnn3-c2ccc(S(C)(=O)=O)cc2F)CC1`, the Potency entry in assay [1] and in assay [2] was “inactive” throughout.
With `O=C(Nc1cccc([N+](=O)[O-])c1)c1cccc(S(=O)(=O)N2CCCCCC2)c1`, the Potency entry in assay [1] and in assay [2] was “inactive” throughout.
Regarding `CCCCNc1ncc(C(=O)NCc2ccc(-n3ccnc3)cc2)c(NC2CCC(O)CC2)n1` (stereo not given), the Potency result in assay [1] and in assay [2] was “inactive” throughout.
Regarding `CC(=O)Nc1nc(C)c(-c2nc(N3CCCC(O)C3)no2)s1` (stereo not given), the Potency result in assay [1] and in assay [2] was “inactive” in each case.
`COc1ccc2c(c1O[C@H]1CCNC1)CCC2`: the Potency entry in assay [1] and in assay [2] was “inactive” throughout.
With `CC(=O)c1c(C)cc2cccc(O)c2c1O[C@@H]1O[C@H](CO)[C@@H](O)[C@H](O)[C@H]1O`, the Potency result in assay [1] and in assay [2] was “inactive” throughout.
For `CO[C@@H]1CC(OC2CCC3(C)C(CCC45CCC(C6=CC(=O)OC6)C(C)(CCC43)C5=O)C2)O[C@H](C)[C@@H]1O[C@@H]1O[C@H](CO[C@@H]2O[C@H](CO)[C@@H](O)[C@H](O)[C@H]2O)[C@@H](O)[C@H](O)[C@H]1O` (stereo not given in full), the Potency entry in assay [1] and in assay [2] was “inactive” in each case.
As for `Oc1ccc(-c2cnc3ccc(NCc4ccco4)nn23)cc1`, the Potency entry in assay [1] and in assay [2] was “inactive” in each case.
Turning to `CCCCCCCCC(=O)N[C@H](CN1CCCC1)[C@H](O)c1ccc2c(c1)OCCO2`, the Potency entry in assay [1] and in assay [2] was “inactive” each time.
Consider `FC(F)(F)c1ccc(/C=C/c2nc(COc3ccc(CCCCn4ccnn4)cc3)co2)cc1`, for which the Potency result in assay [1] and in assay [2] was “inactive” throughout.
`COc1ccc(-c2cc3onc(-c4ccncc4)c3c(=O)n2C)cc1`: the Potency result in assay [1] and in assay [2] was “inactive” each time.
With `COC(=O)c1ccc2c(c1)[nH]c1ncnc(NCCCN3CCCCC3)c12`, the Potency result in assay [1] and in assay [2] was “inactive” each time.
Turning to `CC(C)(O)C(=O)N1CCN(c2ccc(C(F)(F)F)c(C3=C(c4c[nH]c5ccccc45)C(=O)NC3=O)c2)CC1`, the Potency entry in assay [1] and in assay [2] was “inactive” in each case.
For the compound `COC1CCN(C(=O)c2cc(Cc3n[nH]c(=O)c4ccccc34)ccc2F)CC1`, the Potency result in assay [1] and in assay [2] was “inactive” each time.
In the case of `Cc1ccc(C(=O)Nc2ccc(CN3CCN(C)CC3)c(C(F)(F)F)c2)cc1C#Cc1cnc2[nH]ncc2c1`, the Potency result in assay [1] and in assay [2] was “inactive” each time.
For the compound `COc1ccc(Sc2ccc(NC(=O)c3ccccc3Cl)cc2C#N)cc1`, the Potency entry in assay [1] and in assay [2] was “inactive” each time.
For `O=C(c1ccccc1)c1c(O)cc(O)cc1O[C@@H]1O[C@H](CO)[C@@H](O)[C@H](O)[C@H]1O`, the Potency entry in assay [1] and in assay [2] was “inactive” in each case.
Regarding `Cc1ccc(N2CCN(CCC3NC(=O)c4ccccc43)CC2)cc1C` (stereo not given), the Potency entry in assay [1] and in assay [2] was “inactive” in each case.
As to `COc1cc2c(cc1OC)CN(C(=O)/C=C/c1c(-c3ccccc3)n(C)c3ncccc13)CC2`, the Potency result in assay [1] and in assay [2] was “inactive” throughout.
Consider `CC(=O)Nc1cccc(-c2csc(Nc3cc(C)ccn3)n2)c1`, for which the Potency result in assay [1] and in assay [2] was “inactive” in each case.
For the compound `O=C(Nc1ccc(Cl)cc1)C1CCCN(C(=O)c2cccc(-c3ccco3)c2)C1` (stereo not given), the Potency entry in assay [1] and in assay [2] was “inactive” throughout.
As to `CN(C)C(=O)Nc1cc(-c2ccccc2)ccc1N(C)C`, the Potency result in assay [1] and in assay [2] was “inactive” throughout.
Consider `Cc1cc(C)cc(-c2cnc3cc(Cl)c(-c4cccc(O)c4)cc3c2OCCCN)c1`, for which the Potency result in assay [1] and in assay [2] was “inactive” in each case.
